# Laboratory results reported in PubChem BioAssay (EPA / NIEHS).
# “And” between values parts separate entries of the source, which are not always exact repeats. Equal entries are not always repeated. Records with an inconclusive call do not appear. Some structures have more than one record in an assay (separate samples or runs), and their calls can disagree. The source made the active and inactive calls. The calls were made as follows, unless noted: active = hit-call score of the fitted dose curve at least 0.9, where 1 is the maximum; inactive = score below 0.9.
# Key:
# [1] = CCTE_Mundy_HCI_Cortical_Synap_Neur_Matur_NeuronCount: CCTE's Synaptogenesis and Neurite Maturation Assay in rat cortical cells for Neuron Count, Mundy Lab (AID 2284242; active = hit-call score of the fitted dose curve at least 0.9, where 1 is the maximum;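 as to AC50: hits reduce neuron count versus DMSO baseline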)
# How it was run: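 Measured at DIV 12: fluorescently labelled neurons (Hoechst nuclei, MAP2) in rat primary cortical cultures, counted by high-content imaging. AraC suppressed glia from DIV 5; DMSO served as negative control.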
# [2] = read-out: Interleukin 17F (IL17F), IL17F (gene 112744); assay: BSK_BT_xIL17F: BioMAP Diversity Plus: BT Assay for Interleukin 17F (IL17F) Biomarker Activity (AID 2284243); conditions: primary human B cells with PBMC
# How it was run: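 Compound was added to co-cultures of human B cells and PBMC. After 24 hours, IL-17F released into the medium was measured with LumineX xMAP technology. Responses were then fitted upward relative to DMSO.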
# [3] = read-out: Actin alpha 1 (ACTA1), ACTA1 (gene 58); assay: BSK_MyoF_ACTA1: BioMAP Diversity Plus: MyoF Assay for Actin alpha 1 (ACTA1) Biomarker Activity (AID 2284244); conditions: primary human lung fibroblasts
# How it was run: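 MyoF fibroblast system (human lung); a-SMA quantified via ELISA at 24 h; DMSO-normalised, gain-of-signal endpoint.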
# [4] = read-out: Interleukin 2 (IL2), IL2 (gene 3558); assay: BSK_BT_xIL2: BioMAP Diversity Plus: BT Assay for Interleukin 2 (IL2) Biomarker Activity (AID 2284245); conditions: primary human B cells with PBMC
# How it was run: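 Co-cultures of primary human B cells and PBMC are treated with chemical and sampled at 24 h. IL-2 secretion is quantified by Luminex xMAP, with DMSO-treated wells as baseline.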
# [5] = read-out: Basic fibroblast growth factor (bFGF), FGF2 (gene 2247); assay: BSK_MyoF_bFGF: BioMAP Diversity Plus: MyoF Assay for Basic fibroblast growth factor (bFGF) Biomarker Activity (AID 2284246); conditions: primary human lung fibroblasts
# Description: BSK_MyoF is a cell-based, multiplexed-readout assay that uses lung fibroblasts, a human […] primary cell, with measurements taken at 24 hours after chemical dosing in a microplate: 96-well plate.BSK_MyoF_bFGF is an assay component measured in the BSK_MyoF assay. It measures bFGF antibody related to regulation of gene expression using ELISA technology.Data from the assay component BSK_MyoF_bFGF was analyzed at the endpoint, BSK_MyoF_bFGF, in the positive analysis fitting direction relative to DMSO as the negative control and baseline of activity. Using a type of binding reporter, gain or loss-of-signal activity can be used to understand protein changes. To generalize the intended target to other relatable targets, this assay endpoint is annotated to the 'growth factor' intended target family, where the subfamily is 'basic fibroblast growth factor '.
# The levels of cell surface (or secreted, indicated by the prefix "s") biomarker endpoints were measured by ELISA. Overt cytotoxicity to cells in confluent adherent cultures (all systems other than the BT system) was assessed by measuring total protein levels using sulforhodamine B (SRB) staining in parallel cultures at the time of biomarker measurements, indicated as SRB endpoints. For proliferation assays for adherent cell types, individual cell types are cultured at sub-confluence and relative cell numbers quantified by SRB staining at time points optimized for each system (48 h: 3C and CASM3C systems; 72 h: BT and HDF3CGF systems; 96 h: SAg system). SRB was performed by staining cells with 0.1% SRB after fixation with 10% TCA and reading wells at 560 nm.Viability and proliferation of PBMC (T cells) was quantified by Alamar Blue reduction for the SAg and BT systems. […] Then, Alamar Blue (20 uL/well) (Invitrogen, Cat DAL1100) was added for 6 h, and the plates were read with a fluorescence microplate reader at 546/580 nm (excitation/emission). […] Plates were read after 6 h.
# [6] = read-out: Collagen IV, COL4A1 (gene 1282); assay: BSK_MyoF_CollagenIV: BioMAP Diversity Plus: MyoF Assay for Collagen IV Biomarker Activity (AID 2284247); conditions: primary human lung fibroblasts
# How it was run: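 Lung fibroblasts (human primary) treated with chemicals were assayed after 24 h for Collagen IV using an ELISA, with DMSO serving as negative control and baseline for a positive-direction fit.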
# [7] = read-out: Monokine induced gamma interferon (MIG), CXCL9 (gene 4283); assay: BSK_KF3CT_MIG: BioMAP Diversity Plus: KF3CT Assay for Monokine induced gamma interferon (MIG) Biomarker Activity (AID 2284248); conditions: primary human keratinocytes with fibroblasts
# How it was run: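 KF3CT system: keratinocyte/fibroblast co-culture, 24 h post-dose, MIG by ELISA; activity vs DMSO, positive fitting direction.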
# [8] = read-out: Vascular cell adhesion molecule 1 (VCAM1), VCAM1 (gene 7412); assay: BSK_BF4T_VCAM1: BioMAP Diversity Plus: BF4T Assay for Vascular cell adhesion molecule 1 (VCAM1) Biomarker Activity (AID 2284249); conditions: primary human bronchial epithelial cells with fibroblasts
# How it was run: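 Cell-surface VCAM-1 quantified by ELISA after 24 h chemical exposure of human bronchial epithelial/dermal fibroblast co-cultures, with SRB staining in parallel wells for cytotoxicity; DMSO baseline, positive-direction fitting.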
# [9] = read-out: Collagen I, COL1A1 (gene 1277); assay: BSK_hDFCGF_CollagenI: BioMAP Diversity Plus: hDFCGF Assay for Collagen I Biomarker Activity (AID 2284250); conditions: primary human foreskin fibroblasts
# How it was run: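 Readout: Collagen I by ELISA after 24 h compound treatment of primary human foreskin fibroblasts. Endpoint analysed for increases relative to DMSO; total protein by SRB in parallel wells flagged cytotoxicity.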
# [10] = read-out: Interferon-inducible T-cell alpha chemoattractant (ITAC), CXCL11 (gene 6373); assay: BSK_hDFCGF_ITAC: BioMAP Diversity Plus: hDFCGF Assay for Interferon-inducible T-cell alpha chemoattractant (ITAC) Biomarker Activity (AID 2284251); conditions: primary human foreskin fibroblasts
# How it was run: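 Chemical dosing of primary human foreskin fibroblast cultures preceded ELISA measurement of I-TAC at 24 h. Response was analysed in the positive direction using DMSO as baseline, while parallel SRB staining measured cytotoxicity.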
compound,measurement,setting,value
COP(=O)(OC)OC=C(Cl)Cl,AC50,[1],81.4 µM (active)
O=S(=O)(O)C(F)(F)C(F)(F)C(F)(F)C(F)(F)C(F)(F)C(F)(F)C(F)(F)C(F)(F)F,outcome,[1],inactive
same,outcome,[2],inactive
same,outcome,[3],inactive
same,outcome,[4],inactive
same,outcome,[5],inactive
same,outcome,[6],inactive
same,outcome,[7],inactive
same,outcome,[8],inactive
same,outcome,[9],inactive
same,AC50,[10],30 µM (active) and 38.1 µM (active)
same,outcome,[10],inactive
CC[C@H](C)[C@H]1O[C@]2(C=C[C@@H]1C)C[C@@H]1C[C@@H](C/C=C(\C)[C@@H](O[C@H]3C[C@H](OC)[C@@H](O[C@H]4C[C@H](OC)[C@@H](O)[C@H](C)O4)[C@H](C)O3)[C@@H](C)/C=C/C=C3\CO[C@@H]4[C@H](O)C(C)=C[C@@H](C(=O)O1)[C@]34O)O2 (tested in a mixture with another compound),AC50,[1],1.55 µM (active)
CNC(=O)CSP(=S)(OC)OC,AC50,[1],50 µM (active)
same,outcome,[1],inactive
O=C(O)C(F)(F)C(F)(F)C(F)(F)C(F)(F)C(F)(F)C(F)(F)C(F)(F)F,outcome,[1],inactive
same,outcome,[2],inactive
same,outcome,[3],inactive
same,outcome,[4],inactive
same,outcome,[5],inactive
same,AC50,[6],31.6 µM (active) [middle of 4 runs]
same,outcome,[7],inactive
same,outcome,[8],inactive
same,outcome,[9],inactive
same,outcome,[10],inactive
CC1(C)C(C=C(Cl)Cl)C1C(=O)OC(C#N)c1ccc(F)c(Oc2ccccc2)c1 (stereo not drawn),AC50,[1],49.9 µM (active)
CCC(C)(C)C(=O)OC1=C(c2ccc(Cl)cc2Cl)C(=O)OC12CCCCC2,outcome,[1],inactive
ClC1C(Cl)C(Cl)C(Cl)C(Cl)C1Cl (stereo not drawn),AC50,[2],20 µM (active)
same,outcome,[2],inactive
same,AC50,[3],28.5 µM (active)
same,outcome,[3],inactive
same,AC50,[4],31.9 µM (active)
same,outcome,[4],inactive
same,outcome,[5],inactive
same,outcome,[6],inactive
COP(=S)(OC)Oc1ccc([N+](=O)[O-])cc1,AC50,[1],22.1 µM (active)
CC1(c2ccc(Oc3ccccc3)cc2)OC(=O)N(Nc2ccccc2)C1=O (stereo not drawn),AC50,[1],10.9 µM (active)
O=S1OCC2C(CO1)C1(Cl)C(Cl)=C(Cl)C2(Cl)C1(Cl)Cl (stereo not drawn),AC50,[1],22.5 µM (active)
